From PubChem BioAssay AID827 (SRMLSC, 2007)
Screen size: about 140,000 compounds; about 1,700 (1.2%) were called active.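 Rule for the calls: active = viability at or below a set limit, 4 SD under the median of all tested compounds (cut at about 3.7% in these data); inactive = the rest.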 The entries come from a sample that favours actives as a whole.

Experiment: growth suppression of PTEN-null HCT116, primary screen, cell-based, CellTiter-Glo (AID 827);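 note: PTEN knockout HCT116 line with beta catenin targeted HCT116 as companion control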
Details: 60 h, at 10 µM, hits give low values

Structure (SMILES)	viability
Cc1cc(OCCCC(=O)NCCN2C(=O)S/C(=C\c3cccnc3)C2=O)ccc1Cl	78.4% (inactive)
CCN(CC)S(=O)(=O)c1ccc(C)c(NC(=O)COc2ccc(Br)cc2Cl)c1	84.6% (inactive)
COC(=O)CN1C(C)=Nc2ccc(Br)cc2C1c1ccccc1 (configuration not stated)	0.62% (active)
O=C(CC(=O)N/N=C\c1cccc(Cl)c1Cl)NCc1ccccc1	90.4% (inactive)
O=C(Nc1cccc2ccccc12)N1CCN(Cc2ccc3c(c2)OCO3)CC1	1.32% (active)
COc1cccc(NC(=O)c2ccc(Cn3cc([N+](=O)[O-])cn3)o2)c1	86.8% (inactive)
CC(CNc1ccc([N+](=O)[O-])c2cccnc12)Nc1c([N+](=O)[O-])cc(C(F)(F)F)cc1[N+](=O)[O-] (configuration not stated)	62.8% (inactive)
CNC(=S)N/N=C/c1cn(Cc2ccc(C)cc2)c2ccccc12	49.9% (inactive)
CCCCCC(=O)Nc1ccc(C(=O)N/N=C/c2ccc([N+](=O)[O-])cc2)cc1	1.62% (active)
COc1cccc(N(C(=O)C2COc3ccccc3O2)C(C(=O)NC2CCCCC2)c2ccc(O)cc2)c1 (configuration not stated)	56.8% (inactive)
Cc1ccc(C)c(NC(CC(=O)c2ccccc2)C(=O)OCC(=O)c2cccs2)c1 (configuration not stated)	85% (inactive)
Cc1ccc(NC(=O)CC2S/C(=N/N=C3\CCCc4ccccc43)NC2=O)cc1 (configuration not stated)	65.5% (inactive)
N=c1c2c(-c3ccccc3)c(-c3ccccc3)oc2ncn1Cc1ccco1	54.2% (inactive)
CC(C)(C)c1ccc(C(=O)CSc2ncn[nH]2)cc1	94.8% (inactive)
CSc1nc(C)cc(SC(C(C)=O)C(=O)Nc2ccccc2)n1 (configuration not stated)	88.1% (inactive)
CCn1c(SCc2ccc(C)cc2)nnc1-c1nn(-c2ccccc2)ccc1=O	87.8% (inactive)
c1ccc2cc3c(NCCN4CCOCC4)ccnc3cc2c1	3.31% (active)
COc1cccc(/C=N\NC(=O)C2=NNC(=O)C2C)c1O (configuration not stated)	48.4% (inactive)
CC(=O)c1c(N2CCN(c3ccc(F)cc3)CC2)nc(=S)n(-c2ccccc2)c1C	93% (inactive)
N#C/C(=C/c1cccc([N+](=O)[O-])c1)c1nnc2n1CCCCC2	30.1% (inactive)
Cc1cccc(C(=O)OCC(=O)Nc2sc3c(c2C#N)CCC3)c1	95.8% (inactive)
CCOC(=O)/C(N=Nc1cc(C(=O)O)cc(C(=O)O)c1)=C(\O)CCl	101% (inactive)
O=C(Nc1ccc2c(c1)OCO2)c1ccc(N2C(=O)c3ccccc3C2=O)cc1	93.1% (inactive)
CCOc1cc(N2CCOCC2)c(OCC)cc1NC(=O)COC(=O)[C@H](Cc1c[nH]c2ccccc12)NC(C)=O	93.5% (inactive)

Structure (SMILES)	viability
CC(=O)OC(C)C[N+](C)(C)C (configuration not stated)	98.9% (inactive)
COc1cc(/C=N\NC(=O)CNC(=O)c2cccc([N+](=O)[O-])c2)ccc1O	98.5% (inactive)
COc1cccc(/C=N/NC(=O)c2cccc([N+](=O)[O-])c2)c1OS(=O)(=O)c1ccc(C)cc1	71.7% (inactive)
CCCCOc1ccc(C(=O)NCc2ccncc2)cc1	70.3% (inactive)
CCc1ccccc1NC(=O)CN(C)C(=O)COc1ccc(C)nc1[N+](=O)[O-]	95.3% (inactive)
O=C(Nc1ccc2c(c1)OCCO2)c1cnccn1	97.3% (inactive)
O=C(Nc1cccc2ccccc12)c1onc2c1CCCC2	0.29% (active)
Cc1nn(C)c(C(=O)NNC(=S)NC2CCCCC2)c1Cl	95.4% (inactive)
NC1=NN(c2cccc(C(=O)O)c2)C(=O)C1	104% (inactive)
O=C(NC(Nc1nc2ccc([N+](=O)[O-])cc2s1)(C(F)(F)F)C(F)(F)F)c1ccccc1	1.46% (active)
COc1ccccc1/C=N\Nc1cc(C)nc(-n2nc(C)cc2C)n1	2.6% (active)
CCCNC(=O)NC(=O)COC(=O)CC(NC(N)=O)c1ccc(Cl)cc1 (configuration not stated)	103% (inactive)
COC(=O)CN1C(=O)C(O)=C(C(C)=O)C1c1ccc([N+](=O)[O-])cc1 (configuration not stated)	96.7% (inactive)
O=C(Cc1ccccc1)Nc1cccc(C(=O)N/N=C/c2ccco2)c1	92.6% (inactive)
O=C(COC(=O)/C(=C/c1cccs1)c1cccs1)NCc1ccccc1Cl	91.8% (inactive)
CCCC(O)(CCC)C(=O)NN(C(=O)CCl)c1cccc(C)c1	32.7% (inactive)
O=C1C2C3C=CC(C4CC34)C2C(=O)N1c1nccs1 (configuration not stated)	101% (inactive)
CSc1nc2ccccc2cc1/C=C(\C#N)c1ccc(Cl)cc1Cl	3.51% (active)
CC(C)Nc1nnc(SCC(=O)/C=C2\N(C)c3ccccc3C2(C)C)s1	79% (inactive)
Cc1cc(C(=O)COC(=O)CNC(=O)c2ccc(F)cc2)c(C)n1Cc1ccco1	96.4% (inactive)
c1ccc2c(c1)CSc1sccc1C2=C1CCNCC1	4.26% (inactive)
COC(=O)c1c(NC(=O)CN2CCN(S(=O)(=O)c3ccccc3[N+](=O)[O-])CC2)sc2c1CCC(C)C2 (configuration not stated)	93.5% (inactive)
O=C1CCCCC(=O)c2ccccc2N1	97.7% (inactive)
